# D3 antag = blocks the human D3 dopamine receptor; P35462; D3R cells, DiscoveRx beta-arrestin luminescence, antagonist mode; active compounds read low; max response, negative = inhibition, %; actives 2.5% (n = 360,000); AID 652054; in the data active means max response below about -50%; inconclusive means no clear call, values can overlap the other calls; further: on the % scale 0 is the no-effect control and ±100 the full control effect
#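 Cells plated overnight at 1500 cells/well, then exposed to library compounds with dopamine controls for 90 minutes at 37 degrees C. DiscoveRx reagent added for 30–60 minutes at room temperature; luminescence read, quantitative HTS format.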
# D3 ag = activates the human D3 dopamine receptor. D3R DiscoveRx beta-arrestin cells, luminescence, 90 min. max activation, %. AID 652048. P35462. actives 0.58% (n = 410,000); in the data active means max activation above about 30%; further: 0% is about no effect
#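 Agonist mode: compounds and dopamine controls were applied to plated cells for 90 min at 37 degrees C after an overnight attachment at 1500 cells/well. Luminescent read-out followed 30 - 60 minutes at room temperature with DiscoveRx detection reagent.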
# D1 potentiator = human D1 dopamine receptor positive modulation; potentiation, % at 10 µM; HEK293 TREx D1 cells, calcium flux, dopamine EC20 potentiation; actives 0.036% (n = 360,000); P21728; in the data active means potentiation above about 30%; further: 0% is about no effect
# Target sequence (P21728 whole entry, looked up): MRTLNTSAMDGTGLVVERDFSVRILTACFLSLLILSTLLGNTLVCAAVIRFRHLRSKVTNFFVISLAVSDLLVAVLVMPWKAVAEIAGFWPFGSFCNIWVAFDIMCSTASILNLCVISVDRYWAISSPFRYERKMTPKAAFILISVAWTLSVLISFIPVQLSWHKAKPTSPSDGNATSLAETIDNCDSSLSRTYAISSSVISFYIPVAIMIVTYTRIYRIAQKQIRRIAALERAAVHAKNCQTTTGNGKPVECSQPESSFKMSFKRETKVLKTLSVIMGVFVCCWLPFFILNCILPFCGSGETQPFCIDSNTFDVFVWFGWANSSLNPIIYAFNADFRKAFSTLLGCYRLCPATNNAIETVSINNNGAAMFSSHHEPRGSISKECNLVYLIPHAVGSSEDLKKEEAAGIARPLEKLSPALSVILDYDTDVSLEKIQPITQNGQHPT
# D1 antag = blocks dopamine activation of the human D1 receptor | HEK293 TREx D1 cells, calcium flux, dopamine EC80; active compounds read low | activity change, negative = inhibition, % at 10 µM | actives 3.2% (n = 360,000); in the data active means activity change below about -30%; further: on the % scale 0 is the no-effect control and ±100 the full control effect
#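 Antagonism measured as reduced calcium response to an EC80 dopamine addition following 180 s compound pre-read; cells were inducible HEK293 Trex D1 plated overnight at 30 C, read kinetically at 1 cycle/sec.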
# D1 ag = agonists of human D1 dopamine receptor; HEK293 T-REx D1 cells, calcium flux, agonist mode; actives 1% (n = 360,000); activation, % at 2 µM; in the data active means activation above about 30%; further: 0% is about no effect
#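 Tetracycline-induced HEK293 TREx D1 cells, force-coupled to calcium signalling, were dye-loaded with a no-wash calcium kit. Compound was pin-added after a 10 s baseline. Fluorescence was read kinetically at 1 cycle/s for 180 s, with calcium rises flagged as agonism.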
# Numbers without * were called inactive; ? = inconclusive; . = no result shown; ! = not active in a repeat. An excerpt weighted towards active compounds, which were near 6% of everything screened.
SMILES,D3 antag,D3 ag,D1 potentiator,D1 antag,D1 ag
COc1cc(C2c3cc4c(cc3CC3COC(=O)C32)OCO4)cc(OC)c1OC (stereo unspecified),-21,-22,.,.,.
Oc1cc2c(cc1CN1CCN(c3ccccc3F)CC1)OCO2,-96*,-22,.,-26,6
O=C(Cc1ccccc1)N1CCN(CC2CC=CCC2)CC1 (stereo unspecified),-53*,-16,2,-25,6
COc1cccc(CN2CCNCC2)c1,?,-12,-3,6,1
Cc1cccc(-c2nn3c(=O)cc(CN4CCN(C(=O)COc5ccc(Cl)cc5)CC4)nc3s2)c1,.,-3,-2,-28,-1
COC(=O)C1=C(c2cccc(C#N)c2)C[C@@H]2CC[C@H]1N2C(=O)NC1Cc2ccccc2C1,-12,-13,-5,-41*,1
CCC1(C)OC(c2ccccc2)=C/C(=C/C=C2C(=O)NC(=O)NC2=O)O1 (stereo unspecified),19,6,-5,-7,108*
COC(=O)C(O)(c1ccc(NC(=S)NC(=O)c2ccc(Cl)cc2Cl)c(C)c1)C(F)(F)F (stereo unspecified),?,3,-12,-52*,46*
O=C1CC(c2ccc(F)cc2)c2c(c3ccccc3oc2=O)O1 (stereo unspecified),.,-6,-1,-13,0
Cc1ccc2c(c1)C1CN(C)CCC1N2C(=O)Nc1cccc(Cl)c1 (stereo unspecified),-24,-56,-13,-96*,26
CCC(C(=O)Nc1ccccc1F)N1C(=O)CN=C(c2ccccc2)c2ccccc21 (stereo unspecified),.,-15,0,-9,0
CO/C=C(/C(=O)OC)c1ccccc1Oc1cc(Oc2ccccc2C#N)ncn1,.,22,.,.,.
CC1=CC2/C=C(\C)CCC(O)C(O)/C=C/C(=O)C23C(=O)NC(CC(C)C)C3C1C (stereo unspecified),-74*,-12,-3,21,-3
CC(=O)OCC[N+](C)(C)C,?,5,2,17,46*!
CCCOC(=O)Cc1ccc(OCC(=O)N(CC)CC)c(OC)c1,.,6,.,.,.
Cc1ccc(OCC(=O)N2CCN(CCc3ccncc3)CC2)cc1C,.,-7,-1,-6,1
CN1CCN(c2cc([N+](=O)[O-])ccc2Cl)CC1,-99*,-17,-6,-51*,1
CNC(=O)N(C)c1ccc(C(O)(C(=O)OC)C(F)(F)F)cc1 (stereo unspecified),22,2,-2,-17,6
CCN(CC)c1ccc(CN2CC=C(c3ccc(F)cc3)CC2)cc1,-67*,-17,-18,7,5
CC1(C)CSC(=NCc2ccccc2)N1,5,2,36*,-38*,152*
ClC1=CCC2CN(CCN3CCCCC3)CC2C1 (stereo unspecified),-52*,2,10,5,4
C=CCN1CC[C@]23c4c5ccc(O)c4OC2C(O)C=CC3[C@H]1C5 (stereo partly specified),-110*,-95,.,.,.
Cc1ccc(CN2CCCN(Cc3ccc(Cl)cc3)S2(=O)=O)cc1,-18,77*,9,-18,6
COC(=O)C1=C(c2ccc(F)cc2F)C[C@@H]2CC[C@H]1N2C(=O)NCC1CC1,1,9,-5,9,-1
CC(=O)Nc1ccccc1C(=O)OCC(=O)c1ccc2ccccc2c1,48,25,-8,6,23
SMILES,D3 antag,D3 ag,D1 potentiator,D1 antag,D1 ag
CCCCn1c(O)c(C(C)=NCCN2CCCCC2)c(=O)[nH]c1=O,-71*,-8,4,-17,4
Cc1ccc(CNC(=O)CCCn2c(=O)c3sccc3n(CC(=O)Nc3c(C)cccc3C)c2=O)cc1,.,4,1,2,-2
CCC(=O)C(CC(C)N(C)C)(c1ccccc1)c1ccccc1 (stereo unspecified),.,-26,.,.,.
ClCCN(CCCl)c1ccc(C=Cc2ccncn2)cc1,-14,72*,.,.,.
O=C(O)[C@@H](O)[C@H](O)C(=O)O,12,3,.,.,.
CCOP(=O)(OCC)C(NS(=O)(=O)c1ccccc1)C(Cl)(Cl)Cl (stereo unspecified),-1,-3,-1,-33*,1
CCOC(=O)[C@]12Cc3ccc(C)cc3[C@H]1N(C1CCCCC1)C(=O)c1ccccc12,-73*,-9,.,.,.
N/C(=N\N=C\c1ccc(O)cc1O)N[N+](=O)[O-],-64*,-4,1,4,0
CC1(C)CC(CCNCc2ccc3c(c2)OCO3)(Cc2ccccc2)CCO1 (stereo unspecified),-24,-11,-2,-2,61*

# Assay outcomes (PubChem BioAssay)
